MITF primary = inhibitors of human MITF | O75030 | AlphaScreen MITF homodimerization, bead proximity signal | inhibition, % at 2.6 µM | actives 0.91% (n = 650,000); in the data active = inhibition above about 50%;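 note: 0% = vehicle wells with protein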
TEAD-YAP inh = TEAD-YAP interaction inhibition; HEK-TIYL cells, TEAD-Gal4/YAP UAS-luciferase luminescence; inhibition, % at 9.12 µM; actives 1.4% (n = 640,000); AID 1259422; in the data active = inhibition above about 32%;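 note: 0% = median of test compound wells and 100% = reference inhibitor wells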
GPR151 ag = activates the human receptor GPR151; Q8TDV0; PathHunter beta-arrestin GPR151 cells, luminescence; activation, % at 11.2 µM; actives 1% (n = 650,000); in the data active = activation above about 4.9%;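 note: 0% = median of compound wells and 100% = cells with positive control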
FBW7 act = human FBW7 E3 ligase activation, primary screen | AlphaScreen FBW7–phospho-cyclin E peptide binding, activator screen | normalized activity (activation), % at 26.1 µM | actives 0.13% (n = 650,000); in the data active = normalized activity above about 1.9%;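 note: purified mutant Fbw7 with reduced substrate affinity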
Target sequence (Q969H0 whole entry, looked up): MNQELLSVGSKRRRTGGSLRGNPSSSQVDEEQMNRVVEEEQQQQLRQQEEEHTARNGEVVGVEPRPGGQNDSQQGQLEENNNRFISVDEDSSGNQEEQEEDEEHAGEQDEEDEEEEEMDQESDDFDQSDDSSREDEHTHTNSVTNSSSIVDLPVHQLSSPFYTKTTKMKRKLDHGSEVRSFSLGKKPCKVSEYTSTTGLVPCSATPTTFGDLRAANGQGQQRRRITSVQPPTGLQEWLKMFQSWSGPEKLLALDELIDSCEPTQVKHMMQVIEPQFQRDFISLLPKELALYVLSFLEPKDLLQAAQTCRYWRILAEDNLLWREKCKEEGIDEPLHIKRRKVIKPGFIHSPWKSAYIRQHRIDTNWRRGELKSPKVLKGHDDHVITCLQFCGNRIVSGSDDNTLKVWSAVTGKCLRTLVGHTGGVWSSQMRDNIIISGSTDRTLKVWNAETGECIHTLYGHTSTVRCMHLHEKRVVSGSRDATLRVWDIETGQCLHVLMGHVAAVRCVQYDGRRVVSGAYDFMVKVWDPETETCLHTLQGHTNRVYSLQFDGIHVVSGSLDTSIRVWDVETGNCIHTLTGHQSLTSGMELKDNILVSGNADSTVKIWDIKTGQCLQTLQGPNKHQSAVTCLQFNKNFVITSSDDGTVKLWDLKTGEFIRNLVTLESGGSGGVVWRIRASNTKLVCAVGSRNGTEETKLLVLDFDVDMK
Numbers without * were called inactive; ! = a repeat was not active. Hits are enriched below; roughly 3.4% of the tested compounds scored in any of these assays.

SMILES | MITF primary | TEAD-YAP inh | GPR151 ag | FBW7 act
COc1ccc(CC(=O)Nc2c3c(nn2C(C)(C)C)CSC3)cc1 | 13.5 | 9.8 | -0.3 | -0.1
CCn1cnc2c(Nc3ccc(C)cc3C)ncnc21 | 8.6 | -58.2 | -1.2 | 0.0
N#CC1=C(SCC(=O)Nc2ccc(Br)cc2)NC(=O)CC1c1ccc(O)cc1 (stereo not drawn) | 14.1 | 39.0* | 0.3 | 0.0
CC(C)NC(=O)c1cc(=O)[nH]c2ccc(S(=O)(=O)N3CCCCCC3)cc12 | 10.4 | 4.3 | -1.0 | 0.5
CCOc1ccccc1N(C)S(=O)(=O)c1ccc2[nH]cc(C(=O)NCc3cccnc3)c(=O)c2c1 | 14.6 | 63.5* | -0.1 | 0.0
Cc1ccn2c(=O)c(C(=O)Nc3ccc(F)c(C(F)(F)F)c3)cnc2c1 | -3.7 | 0.0 | 0.6 | -0.2
CC(=O)NCCSCc1ccc(Cl)cc1Cl | 8.7 | -11.8 | 0.4 | 0.2
COc1ccc(C2CC(=O)C3=C(C2)Nc2ccccc2NC3c2cc(Cl)c(O)c(OC)c2)cc1OC (stereo not drawn) | 11.3 | -0.5 | -1.6 | -0.1
OC1CCC(Nc2nc(NCc3ccccc3)c3ncn(-c4ccsc4)c3n2)CC1 (stereo not drawn) | 6.5 | -19.3 | 0.1 | -0.1
CC(=O)Nc1ccc(/C=C2\CCc3ccccc3C2=O)cc1 | 5.8 | 69.7* | 0.4 | -0.1
O=C(/C=C/c1ccccn1)c1cc(Br)ccc1O | 18.6 | -6.0 | -2.1 | 0.0
CCn1c(=O)cc(N2CCN(c3cccc(Cl)c3)CC2)[nH]c1=O | -5.8 | 68.0* | 0.1 | 0.0
CCn1c(CC(=O)Nc2ccc(C)cc2)nnc1SCC(=O)Nc1cccc(F)c1 | 5.4 | -6.0 | -0.2 | 0.1
COC(=O)c1c(N)sc(C(=O)NCCc2ccccc2)c1C | 8.0 | 72.5* | -5.1 | 0.6
O=C(COc1ccccc1-c1ccccc1)N/N=C\c1ccc[nH]1 | 6.3 | 50.5* | 0.4 | -0.2
O=C(CCn1nnc2ccccc21)N/N=C\c1cc([N+](=O)[O-])ccc1O | 42.0 | 10.1 | 0.7 | -0.3
Cc1ccc(Nc2nc(-c3ccccc3)c3cc(C)ccc3n2)cc1 | -11.7 | -2.9 | -0.3 | 0.2
CCN1/C(=C/C(C)=O)Sc2ccc(OC)cc21 | 18.2 | 32.4*! | -0.8 | 0.0
Cc1cccc(/C=N/Nc2nncc3ccccc23)c1 | -5.7 | 67.2* | -5.9 | -0.2
CN(C)CCN(CC1CCCC1)C(=O)Nc1ccc(-c2cn[nH]c2)cc1N(C)CCN(C)C | 12.5 | 35.8* | 0.8 | 0.2
O=C(CC1C(=O)NCCN1Cc1cccc(Oc2ccccc2)c1)NC1CCCC1 (stereo not drawn) | 6.6 | 5.5 | -1.0 | 0.0
CCOC(=O)c1cc2ccccc2n1CCN(C)C | 9.6 | 8.7 | -0.9 | 0.0
CC(=O)Nc1ccc2nc(-c3ccc(OC(C)=O)cc3)sc2c1 | -4.0 | 78.1* | -0.4 | -0.2
O=C(CCC(=O)Nc1ccc(F)cc1)N/N=C/c1cccc(Br)c1 | -23.5 | 0.2 | 0.5 | -0.1
Cc1ccc(NC(=O)c2cc3c(n(-c4ccc(C)cc4)c2=O)CCCC3=O)cc1 | 0.4 | -16.9 | -0.9 | 0.2
SMILES | MITF primary | TEAD-YAP inh | GPR151 ag | FBW7 act
CC(C)=C(NC(=O)c1ccccc1)C(=O)N/N=C/C=C/c1ccccc1 | 7.1 | 1.4 | 2.2 | -0.1
Cc1ccc(-n2nc3c(c2NC(=O)c2cc([N+](=O)[O-])ccc2Cl)CS(=O)(=O)C3)c(C)c1 | 6.2 | 70.3* | -0.7 | -0.2
COc1cccc(/C=C2\SC(=Nc3ccc(O)cc3)NC2=O)c1OC | 3.6 | 46.1* | 2.7 | -0.1
COc1ccc(CNc2ccc(C(=O)Nc3cccc(OC)c3)cc2[N+](=O)[O-])cc1 | 5.2 | 51.7* | -0.8 | -0.2
Cc1cc(/C=C2/C(=O)NC(=S)N(Cc3ccco3)C2=O)c(C)n1C | 76.7* | 0.1 | 0.2 | -0.8
COCCNC(=O)C(C)N(c1ccc(Oc2ccccc2)cc1)S(C)(=O)=O (stereo not drawn) | 15.5 | -0.8 | -0.1 | 0.1
C#CCN1C(=O)C(=O)c2cc(Br)ccc21 | 14.5 | 52.7* | 0.6 | 0.6
COc1cccc(C(=O)Nc2ccc(Oc3ccc4c(c3)C(=O)NC4=O)cc2)c1 | 6.8 | 51.2* | -0.7 | -0.1
c1ccc(OCCCn2ccnc2)cc1 | -1.1 | 7.5 | -0.5 | 0.1
COC(=O)C1=C(C)OC(=O)C1(NC(=O)c1ccc(C(C)(C)C)cc1)C(F)(F)F (stereo not drawn) | -3.3 | 4.8 | 0.0 | 0.1
COc1ccccc1Cn1cccc1C=O | -5.0 | -6.0 | 0.1 | -0.2
Cc1cc(Nc2ccc3c(c2)OCCO3)c2cc(Cl)ccc2n1 | 21.8 | 4.4 | 0.3 | 0.4
Cc1ccc(/C=C/C(=O)NC(C)c2ccccc2)o1 (stereo not drawn) | 4.4 | 5.3 | 0.7 | -0.3
O=C(Nc1noc2ccccc12)c1c(F)cccc1F | -5.8 | 57.2* | -11.5 | -0.1
CCOc1cc(CNc2nc(C)c(-c3ccn(C)n3)s2)ccc1OC | 0.8 | 1.6 | -1.4 | 0.5
Cc1cc(C)nc(SCc2cc(=O)c(OC(=O)c3ccccc3F)co2)n1 | 8.2 | 1.2 | 2.5 | 0.1
CC(=O)C1=C(O)C(=O)OC1c1ccc(Cl)cc1 (stereo not drawn) | 25.2 | 5.0 | 3.9 | 0.1
C=CCn1c(SCC(=O)N(c2ccccc2)C(C)C)nc2ccccc2c1=O | -4.3 | -7.9 | 0.7 | -0.1
CCOC(=O)c1csc2c1CCC/C2=N/OC(C)=O | 5.5 | 36.4* | -0.5 | 1.3
Cc1ccccc1N=c1oc2ccccc2cc1-c1nc2ccccc2[nH]1 | 0.0 | 42.7* | -9.7 | -0.1
O=C(CSc1nnc(-c2ccc3c(c2)OCO3)o1)Nc1ccc2[nH]c(=O)[nH]c2c1 | -30.2 | 0.4 | 1.1 | 4.6*
C=CCNC(=O)CN1CCC(O)(c2ccccc2)CC1 | 15.5 | 8.0 | -1.2 | 1.0
Cc1cccc(NCC(O)Cn2c(C)c(C)c3ccccc32)c1C (stereo not drawn) | 51.4* | 2.3 | -0.7 | -0.1
CCn1c(O)c(C=Nc2ccccc2Cl)sc1=S | -2.9 | 32.4* | -0.4 | -0.1
COc1ccc(C)cc1S(=O)(=O)N1CCC(C(=O)Nc2ccc3c(c2)OCO3)CC1 | -11.1 | -2.0 | 1.1 | 0.0
SMILES | MITF primary | TEAD-YAP inh | GPR151 ag | FBW7 act
COc1cc(OC)cc(-c2cc3nc(C)c(CCC(=O)NCc4ccccc4)c(C)n3n2)c1 | -7.4 | 39.4* | -0.6 | 0.2
CCc1ccc(NC(=O)c2cc3n(n2)C(C(F)(F)F)CC(c2ccc(C)cc2)N3)cc1 (stereo not drawn) | 5.7 | 8.5 | -0.9 | 0.9
N#CC1=C(SCC(=O)Nc2ccccc2)NC(=O)CC1c1ccccc1 (stereo not drawn) | -14.1 | 32.2* | -1.0 | 0.0
COc1ccc(-c2cc(C(F)(F)F)c3nc(OC(C)C(C)=O)oc3n2)cc1OC (stereo not drawn) | -1.2 | 80.8* | 1.5 | 0.0
CC1(C)CC(NCc2ccccc2)=CC(=C(C#N)C#N)C1 | 21.8 | 2.0 | 1.2 | 0.1
COCCNC(=O)[C@@H]1C[C@H](NCc2cc(C)ccc2C)CN1C1Cc2ccccc2C1 | 3.6 | 3.6 | -0.1 | 1.1
O=c1cc(CNCc2cccs2)c2cc3c(cc2o1)CCC3 | -0.3 | 45.1* | -2.0 | -0.2

Compound activity: PubChem, The Scripps Research Institute Molecular Screening Center
